The values that follow come from PubChem BioAssay AID1259343 (VanderVen Lab, College of Veterinary Medicine, Cornell …, 2017).

The campaign covered roughly 6,200 compounds. About 2,900 (47%) were called active. Cut-off read from the data, not from the text of the source: active = inhibition above about 50%; inactive = the rest. The set was probably picked from earlier hits. The list shows a part of the results.

The test can be described thus: Mycobacterium tuberculosis growth inhibition, primary screen (AID 1259343). The settings on record: inhibition: at 10 µM, active compounds read high; outcome: 10 uM.
On to `COc1cc(C2=NC(=CC3=Cc4ccccc4OC3)C(=O)O2)cc(OC)c1OC`, for which the inhibition entry was “inactive”.
For `O=c1[nH]nc(-c2ccccc2O)n1-c1ccc(Br)cc1`, the inhibition was -5.57% (inactive).
Then `CCN(C(=O)c1cc(C)c(-c2ccc(F)cc2)s1)C1CCC1`, with 24.1% (inactive); and `CCc1cc(=O)[nH]c(-n2nc(C)cc2NC(=O)Cc2ccc(OC)c(OC)c2)n1`, with 48% (inactive); and `CC(=O)NC(C)C(=O)Nc1cccc(Sc2ccccc2)c1` (stereo not drawn), with 62.7% (active).
For the compound `CC1CCN(S(=O)(=O)NCCc2ccccc2F)CC1`, the inhibition is 82.6% (active).
Regarding `CCCCCCC(C)=NNc1ccc([N+](=O)[O-])cc1`, the inhibition was 98.5% (active).
`O=C1OCC(CO)(CO)N=C1NNc1ccc(Cl)c(Cl)c1`: the inhibition was 87.5% (active).
Regarding `c1ccc(COC2CCN(CCOc3ccccc3)CC2)cc1`, the inhibition was 50.1% (active).
Then `COc1ccc2cc(C3CN(Cc4noc(C5CC5)n4)CCO3)ccc2c1` (stereo not drawn), with 23.6% (inactive); and `COc1ccc(N2CN=C3SCC(=O)N3C2)cc1`, with 95.9% (active).
Regarding `OCc1cn(-c2ccccc2)nc1-c1cc2ccccc2o1`, the inhibition was 74.7% (active).
Next, `Cc1cc(=O)[nH]c(-n2nc(-c3cccs3)cc2NC(=O)c2c(F)cccc2Cl)n1`: 99.6% (active); `COc1cccc(-c2ccccc2NC(=O)C2CCN(CC3CC=CCC3)CC2)c1` (stereo not drawn): 84% (active); `COCC(=O)Nc1cccc(-c2ccc3c(c2)OCCO3)c1`: 63.2% (active).
For `CCCc1cc(=O)[nH]c(-n2nc(C)cc2NC(=O)CC)n1`, the inhibition was 100% (active).
As to `CC(C)(CNC(=O)c1ccccn1)c1ccccc1`, the inhibition is 65.7% (active).
Then `O=S1(=O)N(CCN2CC=C(c3c[nH]c4cc(F)ccc34)CC2)c2cccc3c2N1CCC3`, with 12.6% (inactive); and `Cc1cc(NC(=O)c2cccc(F)c2)n(-c2nc3c(c(=O)[nH]2)CCC3)n1`, with 101% (active).
Consider `CC1CCC(NC(=O)c2ccc(Br)o2)CC1` (stereo not drawn), for which the inhibition is 25.1% (inactive).
With `Fc1ccccc1OCC1CCCN(Cc2nc(-c3cccs3)no2)C1` (stereo not drawn), the inhibition was 47% (inactive).
Then `Cc1cc(NC(=O)CN2CCN(CC3CCCO3)CC2)ccc1Cl` (stereo not drawn), with 66.5% (active).
Next, `CCCc1cc(N2CCCC2)n2nc3nc(C)cc(C)c3c2n1`: 22% (inactive).
Turning to `Cc1ccc(-c2cnc(C(O)c3cc(C)cc(C)c3)[nH]2)cc1` (stereo not drawn), the inhibition is 61.7% (active).
Take `NC(=O)Cc1csc(Nc2ccc(OC(F)(F)F)cc2)n1`: the inhibition was 73.5% (active).
Turning to `O=C(Nc1ncc(Cl)s1)C1CC1c1ccco1` (stereo not drawn), the inhibition was 86.5% (active).
For the compound `NC(=O)C(c1ccc(F)cc1)N1CCOC(c2ccc(F)cc2)C1` (stereo not drawn), the inhibition is -5.29% (inactive).
Next, `CCS(=O)(=O)c1ccc(-c2cccc(NS(=O)(=O)c3ccc(C)cc3C)c2)nn1`: 99.5% (active).
As for `C=C(C)NC(=S)Nc1nccs1`, the inhibition is 7.83% (inactive).
Then `NC(c1csc(Nc2nncc3ccccc23)n1)c1ccccc1Cl` (stereo not drawn), with 58.8% (active); and `Cn1cc(-c2nc(C(=O)NC34CC5CC(CC(C5)C3)C4)cs2)cn1`, with 31.8% (inactive); and `Cn1cc(C=NNc2ccccc2)c2ccccc21`, with -30.1% (inactive).
Then `NC(Cc1ccc(Cl)cc1)c1csc(Nc2nccc(C(F)(F)F)n2)n1` (stereo not drawn), with 63.1% (active); and `CCc1c(C)nc(-n2nc(C)cc2NC(=O)c2ccc(C)c(C)c2)[nH]c1=O`, with 42.5% (inactive); and `O=C(CS(=O)CCOc1cccc(Br)c1)NCC1CCCCC1` (stereo not drawn), with 12.5% (inactive).
Then `Cc1cc(C)c2ccc(O)cc2n1`, with 83.4% (active).
For `O=C1C(c2ccccc2)C=Nc2c(-c3ccccc3)cnn21` (stereo not drawn), the inhibition is -23.2% (inactive).
Then `Cc1ccc(-c2nc(CN3CCN(c4ccc(Cl)cn4)CC3)c(C)o2)o1`, with 47.3% (inactive); and `CC(NCc1cn[nH]c1-c1ccc(-c2ccccc2)cc1)c1ccc(F)cc1` (stereo not drawn), with 83.9% (active); and `CC(=O)N1CCC(NS(=O)(=O)c2ccc3c(c2)CCCC3)CC1`, with 86.8% (active).
Take `COc1cccc(C2=NN(C(C)=O)C(C(=O)N(CC(C)C)CC(C)C)O2)c1` (stereo not drawn): the inhibition is -4.2% (inactive).
With `CC(C)c1cc(NCCN(C)C)n2ncc(-c3ccccc3)c2n1`, the inhibition was -10.7% (inactive).
`Cc1ccc(N(CC(=O)O)S(C)(=O)=O)cc1C`: the inhibition is 92.8% (active).
Regarding `NC(=S)Nc1ccc(F)cc1`, the inhibition is 52.9% (active).
In the case of `COc1ccc(C=Nn2c(-c3ccc(Cl)cc3)csc2=N)cc1`, the inhibition is 60.1% (active).
For `CC(C)(C)OC(=O)N1CCc2cc(NC(=O)C(=O)NC3CC3)ccc21`, the inhibition was 74.5% (active).
`CNC(=O)C1CCN(C(=O)COc2ccc(Oc3ccc(C)cc3)cc2)CC1`: the inhibition is -12.7% (inactive).
As for `Clc1cccc(-c2csc(NC3CC3)n2)c1`, the inhibition is 44.2% (inactive).
Next, `O=C1CC(C(=O)NCc2ccccc2Cl)c2ccc(F)cc2N1` (stereo not drawn): 87.3% (active); `O=C(Nc1ccc(F)cc1F)N1CCC(Cc2ccc(C(F)(F)F)cc2)CC1`: 62.3% (active).
Then `O=C(c1ccc(Cl)cc1Cl)N1CCCC(OCc2ccccc2Cl)C1` (stereo not drawn), with 20.5% (inactive).
On to `CCOc1ccc(C(=O)Nc2cc(-c3cccs3)nn2-c2nc(C)cc(=O)[nH]2)cc1`, for which the inhibition was 93.9% (active).
Consider `CCCn1nnnc1NCc1cccn1C`, for which the inhibition was 1.45% (inactive).
As for `CCC(C)C(=O)Nc1nc(-c2ccc(OC)c(F)c2)cs1` (stereo not drawn), the inhibition was 0.73% (inactive).
With `CCn1nc(NC(C)=O)c2cc3ccc(C)cc3nc21`, the inhibition is -33.9% (inactive).
Then `CCCc1cc(=O)[nH]c(SCCOc2ccc(Br)cc2)n1`, with 18.1% (inactive); and `CCOC(=O)C(C#N)=Cc1cn(CCC#N)nc1-c1ccc(Br)cc1`, with -13.1% (inactive).
Take `Cn1nc([N+](=O)[O-])nc1Oc1ccc(Br)cc1`: the inhibition was 68.9% (active).
Next, `NCC[C@H](O)C(=O)N[C@@H]1C[C@H](N)[C@@H](O[C@H]2O[C@H](CN)[C@@H](O)[C@H](O)[C@H]2O)[C@H](O)[C@H]1O[C@H]1O[C@H](CO)[C@@H](O)[C@H](N)[C@H]1O`: 98.7% (active).
Then `Oc1cc(CCC2CCCCN2)cc(-c2ccncc2)c1` (stereo not drawn), with 45.4% (inactive); and `CC(C)c1cccc(-c2nc3c(NCc4ccccn4)nccc3[nH]2)c1`, with 82.7% (active).
For the compound `CC1COCCN1C(=O)NC(c1cc(F)ccc1F)C1CC1` (stereo not drawn), the inhibition was -42.7% (inactive).
`Cc1c(C(=O)NCc2ccccc2C(F)(F)F)sc(=O)n1Cc1cccc(C(F)(F)F)c1`: the inhibition is 18.8% (inactive).
For the compound `O=C(NC(=S)Nc1ccc(N2CCN(C(=O)c3ccccc3)CC2)cc1)c1ccco1`, the inhibition is 99.1% (active).
Then `CC(C)CNc1nnnc2c1sc1nc(N3CCOCC3)c3c(c12)CCCC3`, with -4.41% (inactive); and `Fc1ccc(Cn2ncc3c2CN(c2nc4ccccc4s2)C3)cc1`, with 32.9% (inactive); and `Cc1cc(=O)[nH]c(-n2nc(C3CC3)cc2NC(=O)c2ccccc2F)n1`, with 101% (active).
As for `CN(C1CCCCC1)S(=O)(=O)N1CCCC(c2nc(-c3cccc(F)c3)no2)C1` (stereo not drawn), the inhibition was 33.1% (inactive).
Then `Cc1cc(NC(=O)c2cccc([N+](=O)[O-])c2C)n(-c2nc(C)c(C)c(=O)[nH]2)n1`, with 98.3% (active); and `Cc1ccc(CN(C)c2ccc(C(=O)O)cc2)cc1`, with 51.7% (active); and `c1ccc(-c2cnc(CN3CCSc4ccccc43)o2)cc1`, with 26% (inactive).
Then `Cc1cc(=O)[nH]c(-n2nc(C)cc2NC(=O)C2CC2)n1`, with 100% (active); and `Fc1ccc(NN=C2c3ccccc3-c3ccccc32)cc1`, with 44.1% (inactive); and `Cc1ccc(F)cc1NC(=O)N1CCN(CCCOC(c2ccc(Cl)cc2)c2ccc(Cl)cc2)CC1`, with 6.69% (inactive).
In the case of `O=C(Nc1ccc(OCc2ccco2)c(Cl)c1)N1CCOCC1`, the inhibition was 79% (active).
Next, `Cc1ccc(C(=O)O)cc1OCc1csc(Br)c1`: 7.03% (inactive); `O=C1OCC(CO)(CO)N=C1NNc1ccc(I)cc1`: 36.3% (inactive); `Cc1csc(NC(=O)c2ccc(COc3cccc4c3OC(C)(C)C4)cc2)n1`: 92.8% (active).
Next, `S=c1[nH]nc(-c2ccccc2)c2ccccc12`: 70.8% (active); `O=C1c2cccc([N+](=O)[O-])c2C(=O)N1CNc1ccc(Cl)c(Cl)c1`: 45.5% (inactive); `N#Cc1nc(COc2ccc(Cl)cc2)oc1N1CCCC1`: 92.6% (active).
Next, `c1ccc(Cc2nnc3sc(-c4ccco4)nn23)cc1`: 21.3% (inactive); `CC(C)(Oc1ccc(Cl)cc1)C(=O)NCc1ccoc1`: 24.1% (inactive).
For `Cc1nnc(NC(=O)c2ccc(C(F)(F)F)cc2)o1`, the inhibition was 101% (active).
As for `O=C(NCc1ccco1)C1Cc2cc(Cl)ccc2O1` (stereo not drawn), the inhibition was 22% (inactive).
Regarding `O=P(Nc1cccc(F)c1)(Oc1ccccc1F)Oc1ccccc1F`, the inhibition is 22% (inactive).
Then `CC1Cc2cc(-c3cc(CC(=O)NCc4cccnc4)no3)ccc2O1` (stereo not drawn), with 37.3% (inactive).
Turning to `O=[N+]([O-])c1ccc(C=Nn2cnn(Cc3ccccc3Cl)c2=S)o1`, the inhibition is 43.5% (inactive).
Consider `Cc1cccc(N2CCN(C(C)C(=O)Nc3cc(C)on3)CC2)c1` (stereo not drawn), for which the inhibition is 85.9% (active).
For the compound `N#Cc1ccc(Nc2ccc(OC3CCCC3)cc2)nc1`, the inhibition was 93.4% (active).
Next, `CN=c1scc(-c2c(-c3ccccc3)n(C)c3ccccc23)n1C`: 25.1% (inactive); `O=S(=O)(Oc1ccc2oc3ccccc3c2c1)c1ccc2c(c1)OCCO2`: 31.3% (inactive).
With `CCOc1ccc(N=Cc2cccc([N+](=O)[O-])c2)cc1`, the inhibition was 96.3% (active).
Turning to `Cc1nn(CC(O)Cn2c(C)c(C)c3cccc(Cl)c32)c(C)c1Br` (stereo not drawn), the inhibition was 25.1% (inactive).
Then `COc1ccc(Cl)cc1C(=O)Nc1cc(C)nn1-c1nc(C)cc(=O)[nH]1`, with 101% (active); and `COc1ccccc1OCC(=O)N1CCC(Oc2nc3c(C)cccc3s2)CC1`, with 20.8% (inactive); and `CNC(=O)C(C#N)C(=O)c1sc(-c2ccc(Cl)s2)nc1C` (stereo not drawn), with 54.5% (active).
Next, `CCNC(=S)n1ncc(C(=O)OCC)c1N`: -17% (inactive); `Clc1ccc(Nc2nccc3c2ncn3Cc2ccccc2)cc1`: 57.3% (active); `O=S(=O)(Nc1cnc(-c2ccccc2)nc1)c1ccc(F)c(F)c1`: 58.3% (active).
Next, `Cc1nc(N)sc1-c1ccc([N+](=O)[O-])o1`: -7.32% (inactive).
In the case of `S=C(NN=Cc1cccs1)NC1CCCCC1`, the inhibition is 87.5% (active).
Next, `Fc1ccc(-n2cc(-c3ccnc(NCc4ccco4)n3)cn2)cc1`: 18.7% (inactive).

The inhibition is the drop in the measured response relative to a control, in per cent.
